Out of some 320,000 compounds screened, about 22,000 (6.9%) were called active. Not shown: some 27% with an inconclusive outcome. Calls follow the shape of the dose curve; as a rule, active = well fitted inhibition curve with a large enough effect; inconclusive = small, poorly fitted or top-dose-only effect, or another doubt; inactive = no such curve, though single readings can be large or run the other way. For the sample, actives were picked, then their nearest neighbours and some compounds at random.
test: Primary qHTS for delayed death inhibitors of the malarial parasite plastid, 96 hour incubation; details: P. falciparum luciferase reporter growth; series mostly up to 28.7 µM; activity change, negative = inhibition: at the top concentration
Outline: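 P. falciparum expressing integrated firefly luciferase grown in erythrocytes (2% hematocrit, 0.05% parasitemia final) with compounds for 96 hours at 37 C, 5% CO2. Growth inhibition read as loss of luminescence after adding luciferase detection reagent.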
% is scaled to controls: 0 for no effect and ±100 for the full control effect; potency is read from the fitted curve at half-maximal effect.

SMILES	activity change, negative = inhibition	Potency
O=C(CN1CCCCCC1)Nc1ccc(Br)cc1[N+](=O)[O-]	69.6% (inactive)	
O=C(NC1CCCCC1)c1cc([N+](=O)[O-])ccc1N1CCOCC1	55.6% (inactive)	
Cc1nc(-c2ccc(Cl)cc2)sc1C1(C)CC(c2ccccc2F)=NO1 (stereo unspecified)	24.9% (inactive)	
Cc1cc(S(=O)(=O)N2CCOCC2)ccc1OCC(=O)Nc1cccc(C(F)(F)F)c1	41.3% (inactive)	
Cc1ccc(NS(=O)(=O)c2cc3c(cc2C)NC(=O)CO3)cc1	18.2% (inactive)	
O=C(Nc1ccccc1N1CCCCC1)c1ccc2nccnc2c1	2.02% (inactive)	
O=C(N/N=C/c1c[nH]c2ccccc12)c1ccccc1O		11.7 µM (active)
O=C(COC(=O)C1(c2ccc(F)cc2)CCCC1)N1CCNC1=O	-16.4% (inactive)	
Cn1cc([N+](=O)[O-])c(C(=O)Nc2ccc3c(c2)OCCO3)n1	56.1% (inactive)	
Cc1c(C)c(C)c(S(=O)(=O)NCCc2ccccn2)c(C)c1C	4.22% (inactive)	
COc1cccc(NC(=O)c2ccc(Cn3cc([N+](=O)[O-])cn3)o2)c1	0% (inactive)	
Cc1cccc(N2CCN(C(=O)c3cnn4c(C(F)F)cc(-c5ccccc5)nc34)CC2)c1C	-5% (inactive)	
COc1ccc(/C(C)=N/N2CCOCC2)c(O)c1	131% (inactive)	
Cc1cccc(-c2nc3ccc(C(=O)NCCN4CCN(C)CC4)cc3nc2-c2cccc(C)c2)c1		11.7 µM (active)
Cc1ccc(C)c(OCCC(=O)OCC(=O)NC(=O)NCc2ccccc2)c1	23.4% (inactive)	
CN(C)C(CNC(=O)c1ccc(OCc2cn3ccccc3n2)cc1)c1ccco1 (stereo unspecified)	19.2% (inactive)	
O=[N+]([O-])c1ccc2c(c1)C(N1CCOCC1)/C(=C/C1(O)CCCCC1)O2 (stereo unspecified)		1.65 µM (active)
CC(=O)Nc1ccc(S(=O)(=O)Oc2ccc(Br)cc2C(=S)N2CCOCC2)cc1	73.5% (inactive)	
Cc1ccc(Cl)cc1N1CCN(C(=O)c2cccc3c(=O)c(C)c(-c4ccccc4)oc23)CC1		2.08 µM (active)
CCOC(=O)C(O)(c1ccc(N)c(OC)c1)C(F)(F)F (stereo unspecified)		2.62 µM (active)
COc1ccc(CCc2nnc(CCC(=O)NCc3cnn(-c4ccccc4C)c3)o2)cc1		9.28 µM (active)
COc1ccc(CNC(=O)CCN2C(=O)c3ccccc3C2=O)cc1	-6.81% (inactive)	

SMILES	activity change, negative = inhibition	Potency
CCOC(=O)C(O)(c1ccc(N=Cc2ccccc2O)c(C)c1)C(F)(F)F (stereo unspecified)	8.1% (inactive)	
CC(CCn1cccn1)NC(=O)CCc1nnc(CCc2ccccc2)o1 (stereo unspecified)	22% (inactive)	
COc1ccc(C(=O)NCC2CCCCC2)cc1S(=O)(=O)N1CCCC1	-107% (inactive)	
O=C(CN1CCCCCC1)Nc1ccc(Br)cc1Br	55.1% (inactive)	
C/C(=N\NC(=O)c1cccc([N+](=O)[O-])c1)c1cccnc1	-24.8% (inactive)	
O=C(N/N=C/c1cccc(OC(=O)c2ccc([N+](=O)[O-])cc2)c1)c1cccnc1	10.1% (inactive)	
CC(Oc1cc2oc(=O)c3c(c2cc1Cl)CCCC3)C(=O)NCc1ccncc1 (stereo unspecified)	-24.1% (inactive)	
COc1ccc(CCNC(=O)NS(=O)(=O)c2ccc(C)cc2)cc1OC	15.1% (inactive)	
CCC(CC)c1nnc(NC(=O)C2CCN(C(=O)c3ccco3)CC2)s1	12.9% (inactive)	
O=C(Nc1ccccc1Cl)Nn1cnnc1	22.9% (inactive)	
COC(=O)C(O)(c1ccc(NC(=O)c2ccco2)c(OC)c1)C(F)(F)F (stereo unspecified)	2.22% [at 5.75 µM] (inactive)	
Cc1cccc(C(=O)NCCCN(C)CCCNC(=O)c2cccc(C)c2)c1	64.7% (inactive)	
CCc1cc(=O)oc2c(C)c(OCC(=O)NCCN3CCOCC3)ccc12	12% (inactive)	
O=C(CC1C(=O)NCCN1CC(c1ccccc1)c1ccccc1)NCC1CCOCC1 (stereo unspecified)	63.7% (inactive)	
O=C(/C=C/c1cccc([N+](=O)[O-])c1)OCC(=O)N1CCOCC1	9.92% (inactive)	
COc1ccc(NC(=O)CNC(=O)Cc2ccccc2)cc1OC	33.4% (inactive)	
O=C(COc1ccccc1Cl)N1CCCCCCC1	-12.9% (inactive)	
Cc1cccc(-n2ncc(Cl)c(Cl)c2=O)c1	-4.47% (inactive)	
O=C(CN1CCCCC1)Nc1ccc(Br)cc1C(=O)c1ccccc1Cl		1.85 µM (active)
COc1cc(NC(=O)c2ccc(-c3csc(C)n3)cc2)c(OC)cc1Cl		4.15 µM (active)
COCCCN1C(=O)c2ccc(C(=O)OCC(=O)NCc3ccccc3OC)cc2C1=O	2.31% (inactive)	
COc1cc(C(=O)NCc2nnc(SCC(=O)c3ccc(Cl)cc3)o2)cc(OC)c1OC	8.44% (inactive)	

SMILES	activity change, negative = inhibition	Potency
O=C(CNc1ccccc1N1CCCC1=O)Nc1cc(Cl)ccc1-n1cncn1	41.9% (inactive)	
CCCc1cc(=O)oc2cc(OCC(=O)Nc3ccc(CN4CCOCC4)cc3)c(Cl)cc12		10.4 µM (active)
CCOc1ccc(C(=O)Nc2ccc(CN3CCOCC3)cc2)cc1Cl	232% (inactive)	
Cc1cccc(C(=O)NCCCN2CCCC2=O)c1	32.3% (inactive)	
CC(C)OCCCNC(=O)CN1C(=O)/C(=C/c2ccccc2F)Oc2ccccc21	-20.8% (inactive)	
Cc1ccc(OCc2cc(C(=O)N(C)CCc3ccccc3)no2)cc1C		13.1 µM (active)
Cc1ccc(C)c(N2CCN(S(=O)(=O)c3c(C)[nH]c(C)c3C(=O)N3CCCC3)CC2)c1	-2.64% (inactive)	
CCOCC(=O)Nc1cc(OC)c(Cl)cc1OC	21.5% (inactive)	
Cc1nnc(NC(=O)c2ccc3nccnc3c2)s1	63.9% (inactive)	
C[C@]12CC[C@@H]3c4ccc(O)cc4C[C@@H](CCCCCCCCCS(=O)CCCC(F)(F)C(F)(F)F)C3[C@@H]1CC[C@@H]2O (stereo partly specified)		6.01 µM (active)
CSC(=S)N/N=C/c1c[nH]c2ccccc12	18.9% (inactive)	
COc1cccc(CC(=O)Nc2ccc(-c3csc(C)n3)cc2)c1	-16.2% (inactive)	
CN(Cc1cccnc1)C(=O)c1cc(COc2ccc3ncccc3c2)on1	-0.897% (inactive)	
O=[N+]([O-])c1ccc(N/N=C/c2ccccc2)cc1	73.4% (inactive)	
CSc1ccccc1OCc1cc(C(=O)N(C)CCc2c(C)n[nH]c2C)no1	-0.638% (inactive)	
O=C(N/N=C/c1c[nH]c2ccccc12)c1cc2ccccc2o1	-4.84% (inactive)	
COc1cccc(NC(=O)c2nn(C34CC5CC(CC(C5)C3)C4)cc2[N+](=O)[O-])c1		8.28 µM (active)
O=C(c1cc(-c2ccc(Cl)cc2)on1)N1CCN(c2ccccc2)CC1	66.5% (inactive)	
Cc1ccc(C)c(NC(=O)c2ccc3nccnc3c2)c1		8.28 µM (active)
O=C(Nc1cccc([N+](=O)[O-])c1)N1CCc2ccccc2C1	-29.3% (inactive)	
Cn1c(SCC(=O)N2CCCC2)nnc1-c1ccc2c(c1)OCO2	-17.5% (inactive)	
CCc1ccc(NC(=O)N[C@H](C(=O)O)C(C)CC)cc1 (stereo partly specified)	51.5% (inactive)	
